Experimental data from the supplement of paper PMC10849652.
About 8,800 targets were measured; listed, in parts, are those with a hit and a random draw of the rest. About 0.5% of all pairs of compound and target were hits.

What was measured:
Test in all cases: log2 fold change, soluble protein after heating vs DMSO (PISA); higher = thermal stabilisation; K562 lysate, 10 uM; active = over 0.2 and 3.5 SD of the protein, either way, in both replicates (recomputed)
erlotinib = compound: C#Cc1cccc(Nc2ncnc3cc(OCCOC)c(OCCOC)cc23)c1 [erlotinib]
How it was run: (§1)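 K562 pellets were dounce-homogenised in PBS pH 7.4 with 1 mM MgCl2, and the crude extract at 1 mg/mL protein was treated with 10 μM compound for 30 min. Aliquots were heated for 3 min across 48°C-58°C, pooled, and brought to 0.5% NP-40 at 4°C; soluble protein was the supernatant after 21,000xg for 90 min. Soluble protein was quantified by TMTpro 16plex LC-MS/MS with channel sums equalised, and reported as log2 fold change in thermal stability against DMSO controls, with values from duplicates.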

[1] = compound: C/C(=N\NC(=O)C1=CC(=CC=C1)S(=O)(=O)N2CCOCC2)/C3=C(C=CC(=C3)Cl)O
How it was run: as §1

[2] = compound: C1=CC(=CC=C1C2=NC3=C(N2)C=C(C=C3)C(=O)N)OC4=CC=C(C=C4)Cl
How it was run: as §1

[3] = compound: C1=CC2=C(C=CC(=C2)/C=C\3/C(=O)NC(=NCC4=CC=CS4)S3)N=C1
How it was run: as §1

[4] = compound: C1=CC2=NC=CN=C2C=C1/C=C/3\C(=O)NC(=O)S3
How it was run: as §1

[5] = compound: C1=CC=C(C=C1)C2=NC(=C(N2)C3=CC=NC=C3)C4=CC(=C(C=C4)Cl)O
How it was run: as §1

[6] = compound: C1=CC=C2C(=C1)C3=NNC4=CC=CC(=C43)C2=O
How it was run: as §1

[7] = compound: C1CCN(C1)C(=O)NC2=CC=CC(=C2)NC3=NC=C(C(=N3)NCCC4=CN=CN4)Br
How it was run: as §1

[8] = compound: C1CN(CCC1(CC2=CC=C(C=C2)Cl)N)C3=NC=NC4=C3C=CN4
How it was run: as §1

IRAK-1-4 Inhibitor I = compound: C1COCCN1CCN2C3=CC=CC=C3N=C2NC(=O)C4=CC(=CC=C4)[N+](=O)[O-] [IRAK-1-4 Inhibitor I]
How it was run: as §1

ibrutinib = compound: C=CC(=O)N1CCC[C@@H](n2nc(-c3ccc(Oc4ccccc4)cc3)c3c(N)ncnc32)C1 [ibrutinib]
How it was run: as §1

[9] = compound: CC(=O)c1cnc2ccc(-c3cc(Cl)c(O)c(Cl)c3)nc2c1N[C@H]1CC[C@H](CN(C)C)CC1
How it was run: as §1

ralimetinib = compound: CC(C)(C)Cn1c(N)nc2ccc(-c3[nH]c(C(C)(C)C)nc3-c3ccc(F)cc3)nc21 [ralimetinib]
How it was run: as §1

[10] = compound: CC(C)(O)CC(=O)NCCn1ccc2ncnc(Nc3ccc(Oc4cccc(C(F)(F)F)c4)c(Cl)c3)c21
How it was run: as §1

[11] = compound: CC(C)C1=C2N=C(C=C(N2N=C1)NCC3=CC=CC=C3)NCCCCCCN
How it was run: as §1

[12] = compound: CC1=C(C2=C(C=C1)C(=O)C3=CC=CC=C3N2CCCN)C
How it was run: as §1

[13] = compound: CC1=C(C=C(C=C1)NC(=O)C2=CC(=CC=C2)C(C)(C)C#N)NC3=CC4=C(C=C3)N=CN(C4=O)C
How it was run: as §1

[14] = compound: CC1=C(C=C(C=C1)NC(=O)C2=CC(=CC=C2)N(C)C)NC(=O)C3=CC=C(C=C3)O
How it was run: as §1

[15] = compound: CC1=CC=C(C=C1)SC2=C3C=C(SC3=CN=C2)C(=O)N
How it was run: as §1

[16] = compound: CC1=C(C(CC(=O)N1)C2=CC=C(C=C2)C(F)(F)F)C(=O)NC3=C(C=C4C(=C3)C=NN4)F
How it was run: as §1

Measured: log2 fold change

ZNF593 (UniProt O00488)
Chain of UniProt O00488 (O00488 whole entry, looked up): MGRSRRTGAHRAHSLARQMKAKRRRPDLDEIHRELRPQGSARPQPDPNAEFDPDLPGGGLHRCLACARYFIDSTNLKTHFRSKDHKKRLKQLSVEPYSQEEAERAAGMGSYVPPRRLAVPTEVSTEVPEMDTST
inactive: erlotinib -0.084 | [1] -0.149 | [2] 0.116 | [3] 0.003 | [4] 0.005 | [5] -0.098 | [6] 0.059 | [7] 0 | [8] 0.084 | IRAK-1-4 Inhibitor I 0.003 | ibrutinib 0.018 | [9] 0.17 | ralimetinib 0.096 | [10] 0.013 | [11] -0.081 | [12] -0.017 | [13] -0.028 | [14] -0.034 | [15] -0.051

UNC13A (UniProt Q9UPW8)
inactive: erlotinib 0.069 | [2] 0.039 | [11] 0.022 | [16] -0.053

ZNF146 (UniProt Q15072)
Chain of UniProt Q15072 (Q15072 whole entry, looked up): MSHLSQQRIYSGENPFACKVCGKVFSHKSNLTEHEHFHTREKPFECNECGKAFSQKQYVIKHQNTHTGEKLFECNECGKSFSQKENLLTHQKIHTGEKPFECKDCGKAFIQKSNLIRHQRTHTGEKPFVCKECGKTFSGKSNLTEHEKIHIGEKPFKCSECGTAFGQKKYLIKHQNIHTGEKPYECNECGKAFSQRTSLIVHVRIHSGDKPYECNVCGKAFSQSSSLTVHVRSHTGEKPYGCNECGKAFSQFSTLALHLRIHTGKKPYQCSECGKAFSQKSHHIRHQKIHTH
inactive: [12] -0.187

UTRN isoform 2 (UniProt P46939)
Chain of UniProt P46939 (P46939 whole entry, looked up): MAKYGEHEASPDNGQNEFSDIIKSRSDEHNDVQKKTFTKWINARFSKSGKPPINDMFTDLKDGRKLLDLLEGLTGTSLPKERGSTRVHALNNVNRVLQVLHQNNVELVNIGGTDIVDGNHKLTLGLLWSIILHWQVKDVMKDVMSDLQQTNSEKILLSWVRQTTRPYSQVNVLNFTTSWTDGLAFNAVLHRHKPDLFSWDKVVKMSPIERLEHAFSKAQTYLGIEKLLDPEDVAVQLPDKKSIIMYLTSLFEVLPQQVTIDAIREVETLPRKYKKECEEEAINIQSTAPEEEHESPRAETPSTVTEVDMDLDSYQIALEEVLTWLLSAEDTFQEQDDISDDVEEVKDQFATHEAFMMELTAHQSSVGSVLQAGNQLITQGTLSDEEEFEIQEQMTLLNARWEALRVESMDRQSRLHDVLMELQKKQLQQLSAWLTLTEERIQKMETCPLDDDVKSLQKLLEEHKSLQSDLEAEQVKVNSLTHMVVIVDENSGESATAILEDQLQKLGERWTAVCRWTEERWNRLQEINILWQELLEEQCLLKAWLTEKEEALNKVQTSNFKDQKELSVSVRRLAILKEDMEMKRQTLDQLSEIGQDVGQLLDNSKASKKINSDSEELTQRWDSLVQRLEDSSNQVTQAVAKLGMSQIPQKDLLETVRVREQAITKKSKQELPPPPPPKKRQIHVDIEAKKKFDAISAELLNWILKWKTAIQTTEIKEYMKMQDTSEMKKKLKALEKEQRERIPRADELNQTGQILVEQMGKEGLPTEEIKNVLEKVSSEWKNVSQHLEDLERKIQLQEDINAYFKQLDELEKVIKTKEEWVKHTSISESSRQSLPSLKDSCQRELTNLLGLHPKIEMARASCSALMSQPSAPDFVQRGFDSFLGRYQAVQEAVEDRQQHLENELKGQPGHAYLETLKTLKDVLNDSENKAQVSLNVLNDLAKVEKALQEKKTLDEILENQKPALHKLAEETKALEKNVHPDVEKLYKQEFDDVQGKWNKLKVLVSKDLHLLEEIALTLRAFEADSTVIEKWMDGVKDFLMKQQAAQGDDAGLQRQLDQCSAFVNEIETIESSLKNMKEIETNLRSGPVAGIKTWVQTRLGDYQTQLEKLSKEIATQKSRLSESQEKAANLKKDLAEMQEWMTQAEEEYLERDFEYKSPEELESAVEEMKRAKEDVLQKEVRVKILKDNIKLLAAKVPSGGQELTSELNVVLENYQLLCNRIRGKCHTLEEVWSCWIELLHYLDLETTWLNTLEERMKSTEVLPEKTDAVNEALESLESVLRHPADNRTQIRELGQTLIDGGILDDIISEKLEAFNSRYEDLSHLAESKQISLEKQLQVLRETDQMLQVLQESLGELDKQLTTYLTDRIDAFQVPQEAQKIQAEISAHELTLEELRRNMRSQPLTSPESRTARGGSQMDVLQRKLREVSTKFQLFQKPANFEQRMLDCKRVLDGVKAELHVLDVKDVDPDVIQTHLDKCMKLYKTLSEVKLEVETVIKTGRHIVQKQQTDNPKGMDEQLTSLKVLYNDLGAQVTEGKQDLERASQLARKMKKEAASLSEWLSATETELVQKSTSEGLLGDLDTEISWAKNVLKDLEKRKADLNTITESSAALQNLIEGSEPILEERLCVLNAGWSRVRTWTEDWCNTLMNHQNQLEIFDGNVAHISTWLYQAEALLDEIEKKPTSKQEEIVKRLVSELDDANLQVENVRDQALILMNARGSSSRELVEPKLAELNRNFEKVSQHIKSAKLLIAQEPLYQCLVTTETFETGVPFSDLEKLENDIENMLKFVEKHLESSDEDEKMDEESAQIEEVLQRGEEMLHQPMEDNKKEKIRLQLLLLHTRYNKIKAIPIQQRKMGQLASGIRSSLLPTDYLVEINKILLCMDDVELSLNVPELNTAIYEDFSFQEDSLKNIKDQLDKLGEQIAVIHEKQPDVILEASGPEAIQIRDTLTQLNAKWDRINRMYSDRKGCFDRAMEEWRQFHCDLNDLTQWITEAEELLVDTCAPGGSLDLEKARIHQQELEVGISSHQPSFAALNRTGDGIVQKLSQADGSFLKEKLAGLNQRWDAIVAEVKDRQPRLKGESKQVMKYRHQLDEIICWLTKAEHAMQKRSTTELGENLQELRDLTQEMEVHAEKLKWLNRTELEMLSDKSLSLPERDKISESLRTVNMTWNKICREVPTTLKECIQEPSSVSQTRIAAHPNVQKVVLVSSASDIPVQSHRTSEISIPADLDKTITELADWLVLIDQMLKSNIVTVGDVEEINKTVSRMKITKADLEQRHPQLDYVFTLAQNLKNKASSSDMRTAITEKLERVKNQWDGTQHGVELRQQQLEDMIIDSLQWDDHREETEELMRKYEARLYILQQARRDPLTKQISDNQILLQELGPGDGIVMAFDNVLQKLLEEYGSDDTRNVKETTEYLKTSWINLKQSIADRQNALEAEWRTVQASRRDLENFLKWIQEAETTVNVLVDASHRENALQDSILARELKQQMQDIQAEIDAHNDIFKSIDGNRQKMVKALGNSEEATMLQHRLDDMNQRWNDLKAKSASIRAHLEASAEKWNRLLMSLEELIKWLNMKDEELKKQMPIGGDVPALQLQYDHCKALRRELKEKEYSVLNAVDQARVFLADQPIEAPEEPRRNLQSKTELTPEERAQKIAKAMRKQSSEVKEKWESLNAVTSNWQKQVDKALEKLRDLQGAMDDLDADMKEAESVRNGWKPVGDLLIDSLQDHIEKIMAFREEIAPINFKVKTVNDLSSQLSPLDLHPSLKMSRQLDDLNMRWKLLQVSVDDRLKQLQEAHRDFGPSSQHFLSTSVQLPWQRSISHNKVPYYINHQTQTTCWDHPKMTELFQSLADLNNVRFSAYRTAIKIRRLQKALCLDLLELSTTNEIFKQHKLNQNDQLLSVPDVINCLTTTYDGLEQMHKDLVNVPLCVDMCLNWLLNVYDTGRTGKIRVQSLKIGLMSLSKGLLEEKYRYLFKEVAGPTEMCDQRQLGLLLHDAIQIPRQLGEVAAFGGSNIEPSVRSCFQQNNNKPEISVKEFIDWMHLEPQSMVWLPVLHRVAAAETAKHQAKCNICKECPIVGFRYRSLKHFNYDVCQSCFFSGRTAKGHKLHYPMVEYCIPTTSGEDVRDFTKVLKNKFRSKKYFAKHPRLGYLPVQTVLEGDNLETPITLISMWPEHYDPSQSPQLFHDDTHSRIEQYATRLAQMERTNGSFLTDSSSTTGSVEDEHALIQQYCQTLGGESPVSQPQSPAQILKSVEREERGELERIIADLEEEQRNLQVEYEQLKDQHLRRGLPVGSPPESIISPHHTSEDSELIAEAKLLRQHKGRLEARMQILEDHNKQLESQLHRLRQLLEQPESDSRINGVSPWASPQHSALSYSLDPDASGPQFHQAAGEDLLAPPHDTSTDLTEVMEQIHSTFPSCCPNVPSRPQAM
inactive: erlotinib -0.222 | [2] 0.247 | [4] -0.072 | [7] 0.135 | [8] 0.171 | ibrutinib -0.03 | [11] -0.012

ZNF346 (UniProt Q9UL40)
Chain of UniProt Q9UL40 (Q9UL40 whole entry, looked up): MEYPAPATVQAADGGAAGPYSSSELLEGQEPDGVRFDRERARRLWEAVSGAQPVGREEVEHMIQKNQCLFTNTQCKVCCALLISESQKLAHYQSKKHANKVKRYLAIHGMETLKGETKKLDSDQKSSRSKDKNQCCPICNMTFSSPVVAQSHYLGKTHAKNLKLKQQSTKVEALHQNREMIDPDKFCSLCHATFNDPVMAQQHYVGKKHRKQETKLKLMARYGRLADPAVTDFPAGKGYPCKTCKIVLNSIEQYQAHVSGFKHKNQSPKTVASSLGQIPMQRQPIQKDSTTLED
inactive: erlotinib -0.057 | [2] -0.009 | [4] -0.035 | [5] -0.014 | [7] 0.016 | [8] -0.002 | IRAK-1-4 Inhibitor I 0.015 | ibrutinib -0.041 | [9] 0.008 | ralimetinib -0.019 | [10] -0.075 | [11] -0.012 | [16] -0.08 | [12] 0.111 | [13] -0.019 | [14] -0.004 | [15] 0.018

WAC isoform 5 (UniProt Q9BTA9)
Chain of UniProt Q9BTA9 (Q9BTA9 whole entry, looked up): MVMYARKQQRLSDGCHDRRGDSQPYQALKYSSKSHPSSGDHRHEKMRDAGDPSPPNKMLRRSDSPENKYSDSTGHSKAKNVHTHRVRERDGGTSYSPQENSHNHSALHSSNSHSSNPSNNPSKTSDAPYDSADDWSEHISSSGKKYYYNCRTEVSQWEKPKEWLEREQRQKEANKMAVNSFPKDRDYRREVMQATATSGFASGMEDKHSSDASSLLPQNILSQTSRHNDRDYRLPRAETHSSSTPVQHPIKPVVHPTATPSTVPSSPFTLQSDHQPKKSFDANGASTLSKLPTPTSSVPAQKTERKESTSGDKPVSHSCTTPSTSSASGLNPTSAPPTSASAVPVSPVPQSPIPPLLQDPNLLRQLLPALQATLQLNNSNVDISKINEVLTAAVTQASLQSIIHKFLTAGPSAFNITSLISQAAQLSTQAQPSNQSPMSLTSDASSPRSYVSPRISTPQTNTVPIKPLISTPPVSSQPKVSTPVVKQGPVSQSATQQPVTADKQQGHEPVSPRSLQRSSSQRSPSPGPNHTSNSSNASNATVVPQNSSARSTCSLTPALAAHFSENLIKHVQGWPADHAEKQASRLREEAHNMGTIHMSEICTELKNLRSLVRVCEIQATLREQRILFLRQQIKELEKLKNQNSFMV
inactive: erlotinib -0.01 | [2] -0.156 | [5] 0.062 | IRAK-1-4 Inhibitor I 0.018 | ralimetinib 0.059 | [10] -0.145 | [11] -0.038 | [12] 0.127 | [14] 0.096
